Results reported in PubChem BioAssay (NCATS).
Results filed as inconclusive are left out. Entries that show only a call come without a potency. Unmarked numbers belong to inactive results. Activity calls are given as the source filed them. The call rests on the fitted dose curve; in most records, active means well fitted cell-killing curve with a large enough effect; inconclusive means small, poorly fitted or top-dose-only effect, or effect the other way; inactive means flat fitted curve, though single readings scatter. Where a SMILES comes first, the peptide text is derived from it. The star is where a group is joined. AFC = O=c1cc(C(F)(F)F)c2ccc(N*)cc2o1

test system: CAOV3; assay: Primary qHTS to identify gynecologic anti-cancer compounds using libraries of approved drugs and bioactive compounds (AID 1345084); conditions: Gynecologic cancer cell panel viability, ATPlite luminescence, 48 h; series mostly up to 57.5 µM; further: nearly all actives have a fitted effect of over 55% in size
In short: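 In this quantitative HTS, cell killing is estimated from loss of ATP-dependent luciferase light. Cells see five compound concentrations over a 48 h exposure.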

**Q.** Which Potency does the source give for `O=C(NCC(O)CO)c1ccncc1Nc1ccc(I)cc1F` (centres undefined) here?
**A.** inactive

**Q.** `CC1(C)CC2=C3C=CC4C5(C)CCC(O)C(C)(C)C5CCC4(C)C3(C)CCC2(C)C(O)C1` (centres undefined) was tested. Which Potency did it give?
**A.** inactive

**Q.** Which Potency does the source give for `COC(=O)C1=CO[C@@H](O[C@@H]2O[C@H](CO)[C@@H](O)[C@H](O)[C@H]2O)[C@H]2[C@@H]1CC(OC)O[C@@H]2C` (some centres undefined) here?
**A.** inactive

**Q.** For `C[C@@H]1O[C@@H](O[C@@H]2[C@@H](O[C@@H]3O[C@@H](C)[C@H](O[C@@H]4OC[C@H](O)[C@H](O[C@@H]5OC[C@@H](O)[C@H](O)[C@H]5O)[C@H]4O)[C@@H](O[C@@H]4OC[C@](O)(CO)[C@H]4O)[C@H]3O)[C@H](OC(=O)[C@]34CCC(C)(C)C[C@H]3C3=CCC5[C@@]6(C)C[C@H](O)[C@H](O[C@@H]7O[C@H](CO[C@@H]8OC[C@H](O)[C@H](O)[C@H]8O)[C@@H](O)[C@H](O)[C@H]7O)C(C)(C)C6CC[C@@]5(C)[C@]3(C)C[C@H]4O)OC[C@H]2O)[C@H](O)[C@H](O)[C@H]1O` (some centres undefined), which activity change, negative = cytotoxicity is on record?
**A.** 6.96% [at 6.55 µM]

**Q.** With `C=C1CCCC2(C)CC3(OC)OC(=O)C(C)=C3CC12` (centres undefined) as the molecule, how does the Potency read?
**A.** inactive

**Q.** For `CC(C)=CCC/C(C)=C/CCC1(C)Oc2c(c(O)cc3c2CN(C(CCC(=O)O)C(=O)O)C3=O)CC1O` (centres undefined), which Potency is on record?
**A.** inactive

**Q.** With `C=C(C(=O)O)C1CCC2(C)CCC(O)C(=C)C2C1` (centres undefined) as the molecule, how does the Potency read?
**A.** inactive

**Q.** How did the Potency turn out when `CC12CCC3c4ccc(OC5OC(C(=O)O)C(O)C(O)C5O)cc4CCC3C1CCC2O` (centres undefined) was run?
**A.** inactive

**Q.** For `CC(=O)N[C@@H](Cc1c[nH]c2ccccc12)C(=O)N[C@@H](CCC(=O)O)C(=O)N[C@@H](Cc1cnc[nH]1)C(=O)N[C@@H](CC(=O)O)C(=O)Nc1ccc2c(C(F)(F)F)cc(=O)oc2c1` (Ac-WEHD-{AFC}), which Potency is on record?
**A.** inactive
